tim10-1 inh = growth inhibitors of tim10-1 mutant yeast; S. cerevisiae tim10-1 ts strain growth, BacTiter-Glo, 24 h; inhibition, % at 20 µM; actives 2.2% (n = 330,000);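 active means inhibition of at least 40%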;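 further: mutant grown at 25 °C; 0% = DMSO wells with yeast and 100% = wells holding no yeast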
tim23-1 inh = inhibits growth of tim23-1 mutant yeast; S. cerevisiae tim23-1 growth, BacTiter-Glo luminescence, 24 h; inhibition, % at 20 µM; actives 1.3% (n = 330,000);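 active means growth inhibition of the mutant yeast at or above 50%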;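 further: temperature-sensitive mutant grown at 25 °C; plate controls were DMSO-treated mutant yeast for no effect and medium wells lacking yeast for full effect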
NLRP3 yeast inh = blocks the NALP3 inflammasome reconstituted in yeast; Yeast reconstituted NLRP3/ASC/caspase-1, beta-gal luminescence, 24 h; inhibition, % at 10 µM; actives 0.39% (n = 330,000);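 active means inhibition of 50% or more; inactive means inhibition below 50%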;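 further: plate controls were induced DMSO wells for no effect and uninduced yeast grown without galactose for full effect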
SKKanGAS inh = SKKanGAS growth inhibition; actives 1.3% (n = 300,000); AID 1662; S. pyogenes SKKanGAS, kanamycin growth, BacTiter-Glo, 6 h; inhibition, % at 7.5 µM;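 active means mean replicate score, as percent of positive control median, at least 50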;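 further: strain carries kanamycin resistance gene driven by streptokinase promoter and grows in 40 µg/ml kanamycin; loss of luminescence reflects streptokinase promoter inhibition or plain growth inhibition; 0% = median of DMSO wells and 100% = positive control at its reference dose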
TIM10 inh = inhibits growth of TIM10 yeast strain. S. cerevisiae TIM10 strain growth, BacTiter-Glo luminescence, 24 h. inhibition, % at 10 µM. actives 1.4% (n = 330,000);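 active means inhibition of 40% or more at the single tested concentration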;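 further: wild-type TIM10 isogenic control strain grown at permissive 25 °C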
PfHsp90 set2 = inhibits growth of yeast expressing Plasmodium falciparum Hsp90; actives 0.32% (n = 310,000); S. cerevisiae expressing PfHsp90, BacTiter-Glo ATP, 48 h; yeast lacking PDR1 and PDR3 efflux regulators; inhibition, % at 9.4 µM;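 active means every replicate shows inhibition above about 80%, whatever the replicate mean, limit read from the data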;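 further: 0% = DMSO neutral controls and 100% = 20 µM radicicol positive controls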
tim10 confirm = TIM10 yeast growth inhibition, confirmed; shares compounds with TIM10 inh; S. cerevisiae tim10 strain growth, BacTiter-Glo luminescence, 24 h; inhibition, % at 10 µM; actives 63% (n = 4,600);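 active means inhibition of yeast growth at or above a set limit in either of two replicates at 10 µM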;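 further: this counterscreen used the strain with wild-type TIM10; 0% = yeast with DMSO and 100% = medium wells lacking yeast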
The depositor's hits bear a star; . = no result shown; ! = repeats disagree. Only some compounds are listed: those with a hit (about 4.5% of all), similar ones and a draw of the others.

SMILES | tim10-1 inh | tim23-1 inh | NLRP3 yeast inh | SKKanGAS inh | TIM10 inh | PfHsp90 set2 | tim10 confirm
Cc1cc(C)n(-c2nc3ccccc3nc2N2CCC(C)CC2)n1 | 25.3 | 23.9 | 15.9 | -7.2 | 42.3* | . | 17.9
C(=N\Nc1nc(-c2cccnc2)nc2ccccc12)/c1ccccc1 | 17.4 | 26.9 | 26.9 | 9.8 | 9.7 | . | .
O=C(/C=C/c1ccccc1Cl)NCCc1ccccc1 | 2.9 | 38.8 | 44.9 | -3.2 | 48.7* | -7.6 | 46.2*
CC(=O)c1cccc(NC(=O)C(C)OC(=O)c2cc(=O)[nH]c3ccccc23)c1 (configuration not stated) | -1.4 | 15.1 | 30.2 | -0.6 | -2.9 | . | .
CCOC(=O)c1ccc(NC(=O)C2C3CCCCC32)cc1 (configuration not stated) | 6.3 | 43.8 | 45.5 | 0.6 | 2.6 | 22.1 | .
O=C(/C=C/c1ccc2ccccc2n1)c1cc(Br)ccc1O | 33.8 | 34.9 | 12.7 | 20.3 | 52.5* | -14.1 | 31.2*
Cn1c(=O)n(Cc2ccccc2)c(=O)c2c1nc1n2CCCN1C1CCCCC1 | 33.0 | 17.9 | -4.5 | 7.9 | 41.0* | -65.4 | 26.8
Clc1ncccc1OCc1ccccc1 | -6.8 | 0.1 | 21.5 | 8.7 | -7.8 | -3.3 | .
O=C(NC(=S)NC1CCCc2ccccc21)c1ccc(F)cc1 (configuration not stated) | 35.0 | 37.2 | -20.6 | 40.3 | 18.3 | -3.6 | .
Cc1ccc(OCCNC(=O)c2cccc(S(=O)(=O)NCc3ccccc3)c2)cc1 | 8.8 | 6.7 | 2.4 | . | 58.6* | . | -4.5
COc1ccc(-c2nn(-c3ccccc3)cc2C(=O)N2CCN(S(=O)(=O)c3ccccc3C#N)CC2)cc1 | -7.6 | -9.5 | 20.7 | 6.6 | 6.9 | . | .
CC(C)OC(=O)CSc1nc(N)c(C#N)c(-c2cccs2)c1C#N | 15.8 | 10.1 | -3.1 | 8.9 | 6.0 | . | .
S=c1[nH]nc(-c2cccs2)n1/N=C/c1cn(-c2ccccc2)nc1-c1cccs1 | 12.1 | 17.0 | 23.6 | 28.8 | 22.8 | . | .
CCNC(=S)N/N=C1\CCCCc2ccccc21 | 30.7 | 46.4 | 6.1 | -4.3 | 16.7 | -17.9 | .
O=C(Nc1ccc(OC(F)(F)F)cc1)C1CC(=O)N(Cc2ccco2)C1 (configuration not stated) | 12.6 | -8.9 | 6.5 | . | 5.0 | -8.0 | .
O=C(c1cnn2c1NC(c1ccc(Br)cc1)CC2C(F)(F)F)N1CCN(C23CC4CC(CC(C4)C2)C3)CC1 (configuration not stated) | 35.2 | 41.0 | 5.3 | 21.1 | 42.0* | . | 14.4
C=CCNC(=O)C12CCC(C)(C(=O)[C@H]1Br)C2(C)C (some centres not stated) | 12.1 | 11.9 | -2.2 | 0.7 | 42.4* | 11.3 | -20.2
NC(=S)N/N=C/c1ccc2ccccc2c1 | 24.4 | 30.5 | 22.3 | -24.0 | 40.3* | 10.0 | 27.7
CN(C)C(CNc1ncnc2sccc12)c1cccs1 (configuration not stated) | 2.5 | 1.9 | 10.7 | -11.0 | 1.6 | 4.7 | .
Cc1ccc(CSc2ncnc3ccccc23)cc1 | 11.7 | 11.8 | 41.5 | 30.0 | -0.5 | -12.6 | .
Cc1cccc(Cn2c(=O)c3c(nc4n3CCCN4Cc3ccccc3)n(C)c2=O)c1 | 39.4 | 37.0 | 11.8 | 22.7 | 55.4* | -3.7 | 1.2
Cc1[nH]n(-c2ccccc2)c(=O)c1C(c1ccc(C(=O)O)cc1)c1c(C)[nH]n(-c2ccccc2)c1=O | 7.6 | 23.8 | 5.5 | -3.2 | 13.8 | -10.8 | .
COc1ccc(OC)c(NC(=O)COC(=O)CCc2nc3ccccc3c(=O)[nH]2)c1 | -8.9 | -4.7 | 1.7 | . | 2.8 | -25.5 | .
COc1ccc(-c2cc(=NC(CC(C)C)C(=O)O)c3cc(C)ccc3o2)cc1 (configuration not stated) | 30.7 | 28.6 | 20.3 | 3.4 | 61.2* | -0.1 | 44.1*
C[C@]12C(=O)N(c3ccc(F)cc3)C(=O)N1[C@H]1c3ccccc3OC[C@@H]1[C@H]2c1ccccc1 | 25.9 | 34.3 | 5.9 | . | 43.7* | -84.8 | 42.6*
SMILES | tim10-1 inh | tim23-1 inh | NLRP3 yeast inh | SKKanGAS inh | TIM10 inh | PfHsp90 set2 | tim10 confirm
Cc1cc(NC(=O)c2cccc(Oc3ccccc3)c2)n[nH]1 | 36.9 | 2.7 | 26.6 | 31.1 | 61.0* | 18.0 | 66.0*
FC(F)(F)c1nnc(-c2ccccc2)nc1Sc1ccccc1 | 36.0 | 43.0 | 31.9 | 16.5 | 44.7* | 2.1 | 22.2
NNc1nc2c(-c3ccc(Cl)cc3)nnn2c2ccccc12 | 21.8 | 21.1 | -2.0 | 18.7 | 69.3* | 24.1 | 70.0*
COc1ccc(-c2cc3nc(-c4ccccc4)cc(N4CCCC(O)C4)n3n2)cc1 (configuration not stated) | 39.7 | 26.2 | 3.4 | 53.6* | 42.4* | -32.8 | 33.6*
CN(C)S(=O)(=O)c1ccc(C(=O)NCCc2ccco2)cc1 | -16.2 | 3.6 | 13.0 | 5.0 | 12.9 | -1.7 | .
O=C(Nc1cccc(Cl)c1)c1cc(S(=O)(=O)NCCc2ccc(Cl)cc2)ccc1F | 29.7 | 25.7 | 9.7 | 41.5 | 41.0* | -0.7 | 51.5*
CCOC(=O)CCS(=O)(=O)c1nc(-c2ccccc2)cc(C(F)(F)F)n1 | 17.5 | 21.2 | 42.1 | 6.0 | 51.9* | 2.9 | 57.8*
CCn1c(Cl)c(C=O)s/c1=N\S(=O)(=O)c1ccccc1 | 33.6 | 26.6 | -11.1 | -16.7 | 42.7* | 0.2 | 1.2
COc1ccc(C(=O)Nc2ccc(S(=O)(=O)Nc3nccc(C)n3)cc2)cc1[N+](=O)[O-] | -8.7 | -9.6 | 1.4 | 2.0 | -3.2 | 1.5 | .
S=c1nc(SCc2ccccc2)[nH]c2ccccc12 | 36.0 | 12.0 | 18.9 | 76.4* | 49.4* | -3.2 | 39.5*
O=C1c2c(Cl)c(Cl)c(Cl)c(Cl)c2C(=O)N1c1nccs1 | . | . | . | . | . | 8.7 | .
CC12c3ccccc3C(c3ccccc31)C1C(=O)N(c3ccncc3)C(=O)C12 (configuration not stated) | 21.6 | 33.3 | 6.6 | 0.7 | 11.8 | -30.7 | .
COCc1[nH]nc2c1C(c1sccc1C)C(C#N)=C(N)O2 (configuration not stated) | 34.4 | 30.7 | 21.1 | -4.9 | 52.5* | 7.7 | 28.1*
O=C(O)/C=C/C(=O)Nc1ccc(Oc2ccccc2)cc1 | -1.8 | -5.2 | 7.3 | -2.0 | -4.9 | 6.1 | .
O=C(O)CCCNc1cc(N2CCC3(CC2)OCCO3)c2noc3c2c1C(=O)c1ccccc1-3 | 39.1 | 29.2 | 14.0 | . | 8.6 | . | .
C/C(CCc1ccccc1)=N\NC(=S)NCCc1ccccc1 | 27.1 | 30.3 | 27.7 | 7.3 | 4.5 | 26.6 | .
Cc1ccccc1NC(=S)NC(=O)CCc1ccccc1 | 25.8 | 44.4 | 6.3 | -5.8 | 44.2* | -12.4 | 35.5*
Cc1ccc2c(c1)c1nc3ccccc3nc1n2CCN1CCOCC1 | 15.3 | 5.7 | 21.6 | 10.7 | 48.1* | 6.6 | 22.6
Nc1c(C(=O)Nc2ccc(F)cc2)sc2nc(-c3ccco3)ccc12 | 30.9 | 46.0 | 20.4 | 37.7 | 48.6* | 1.0 | 48.3*
CCc1sc(C(=O)N2CCN(c3ncccn3)CC2)cc1Br | 4.8 | 13.1 | 29.7 | 6.6 | 18.9 | 5.6 | .

Screening results from PubChem.
